From PubChem BioAssay
Activity calls are given as the source filed them.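 Rule for the calls, unless noted: active = visually confirmed hit in the image check and inhibition above 20%; inconclusive = visually confirmed hit but inhibition not above 20%; inactive = no visual hit in the image check.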

Columns and labels:
[1] = inhibitors of TNFa-induced NFkB p65 translocation, primary screen, imaging, HUVEC, MLSMR starter and 10KST1 sets (AID 438;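 active = inhibition above 20% together with a positive visual image hit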;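 note: compound added about 3h40 before a 20 min TNFalpha stimulation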;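 for inhibition: signal is the nuclear over cytoplasmic p65 intensity ratio per well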); details: HUVEC TNFa-induced p65 nuclear translocation; cell count: measured here: nuclei count (cytotoxicity indicator), at 2.08 µM; inhibition: at 2 µM, stronger effect = higher value, 0% TNFa-plus-vehicle, 100% no-TNFa wells
[2] = inhibitors of mutant huntingtin aggregation, primary screen, imaging, exon1htt(103Q)mCFP cells, high-content imaging (AID 483;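 active = visual image review flags a hit and inhibition of aggregation exceeds 20%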;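 note: compound exposure lasted 3 days before fixation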;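 for nuclei count: percent of the per-plate median nuclei count of sample wells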); details: exon1htt(103Q)mCFP cell line, aggregate imaging, at 2 µM; inhibition of aggregation: stronger effect = higher value; nuclei count: measured here: cell count, toxicity
[3] = inhibitors of E-selectin induction by TNFa, primary screen, imaging, HUVEC, immunofluorescence, MLSMR starter and 10KST1 sets (AID 487); details: HUVEC TNFalpha-induced E-selectin immunofluorescence imaging, at 2 µM; inhibition: stronger effect = higher value; nuclei count: measured here: cell number, toxicity;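 for inhibition: signal is fraction of cell area covered by stained E-selectin grains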;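 for nuclei count: 100% = median nuclei count of all wells on the same plate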
[4] = biological target: Voltage-gated potassium channel subunit beta-2 (Rattus norvegicus) (UniProt P62483); experiment: KvBeta enzyme negative modulators, primary screen, biochemical, NADPH fluorescence (AID 622;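 active = fluorescence slope higher than the sample average by over 3 SD, cut at about -0.22 in these data, passing the limit was not always enough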;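 note: slope of raw intensity against log time taken from 70 to 1610 s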); details: recombinant KvBeta, 4-cyanobenzaldehyde reduction, at 10 µM, stronger effect = higher value
Chain of Voltage-gated potassium channel subunit beta-2 (Rattus norvegicus) (P62483 whole entry, looked up): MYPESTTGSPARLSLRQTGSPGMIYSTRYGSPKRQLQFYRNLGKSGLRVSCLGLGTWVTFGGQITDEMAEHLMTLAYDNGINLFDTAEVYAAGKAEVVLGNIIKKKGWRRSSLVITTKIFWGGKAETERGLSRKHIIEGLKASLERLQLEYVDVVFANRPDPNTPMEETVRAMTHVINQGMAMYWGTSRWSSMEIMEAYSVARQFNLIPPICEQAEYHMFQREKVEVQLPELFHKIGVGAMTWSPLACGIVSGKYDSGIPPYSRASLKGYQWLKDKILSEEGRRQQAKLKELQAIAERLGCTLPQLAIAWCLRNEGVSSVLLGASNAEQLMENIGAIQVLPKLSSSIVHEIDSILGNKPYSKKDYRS

[5] = biological target: Voltage-gated potassium channel subunit beta-2 (Rattus norvegicus) (UniProt P62483); experiment: KvBeta positive modulators, primary screen, biochemical, NADPH fluorescence (AID 623;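 active = NADPH fluorescence slope more negative than the mean of all samples by about 3 SD, 99.7% confidence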;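 note: fluorescence intensity change per second fitted from 20 to 320 s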); details: Recombinant KvBeta, NADPH fluorescence decrease slope, 10 min; at 10 µM; stronger effect = lower value
[6] = biological target: Alpha-2C adrenergic receptor (Homo sapiens) (UniProt P18825); experiment: modulators of alpha2C/GIRK thallium flux, primary screen, cell-based, HEK293 alpha2C/GIRK1/2 (AID 624;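 active = fluorescence slope after compound addition differing from the mean of all screened samples at 99.7% confidence, in either direction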;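 note: slope of fluorescence ratio to pre-addition baseline per second over 15 to 24 s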); details: thallium flux BTC fluorescence, at 10 µM, actives lie on both sides
Chain of Alpha-2C adrenergic receptor (Homo sapiens) (P18825 whole entry, looked up): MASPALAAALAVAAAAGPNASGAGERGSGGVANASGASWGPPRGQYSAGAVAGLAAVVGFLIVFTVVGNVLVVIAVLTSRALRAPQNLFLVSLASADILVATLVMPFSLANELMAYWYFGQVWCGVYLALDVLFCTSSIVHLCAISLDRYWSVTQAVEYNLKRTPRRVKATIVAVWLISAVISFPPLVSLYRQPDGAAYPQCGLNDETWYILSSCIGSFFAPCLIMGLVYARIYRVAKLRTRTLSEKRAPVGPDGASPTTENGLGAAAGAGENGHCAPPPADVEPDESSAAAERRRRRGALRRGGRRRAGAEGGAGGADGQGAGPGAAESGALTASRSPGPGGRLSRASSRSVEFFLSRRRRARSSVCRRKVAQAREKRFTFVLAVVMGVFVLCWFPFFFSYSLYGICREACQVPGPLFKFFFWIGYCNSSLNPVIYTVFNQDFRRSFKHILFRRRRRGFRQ

[7] = inhibitors of Sendai virus-induced IRF3 signaling, primary screen, TLR/RLR signaling modifier project, cell-based, Sendai virus stimulus, luciferase, 10K MLSCN set (AID 602276;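 active = inhibition at or above 50% at 10 µM; inactive = inhibition below 50%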;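 note: firefly luciferase from ISG56 promoter only with Renilla not read in this screen; 0% = Sendai virus plus DMSO and 100% = medium plus DMSO without virus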); details: HEK293 RL24 IRF3 luciferase reporter, at 10 µM, stronger effect = higher value
[8] = inhibitors of poly I:C-induced TLR3 signaling, primary screen, cell-based, poly I:C stimulus, luciferase, 10K MLSCN set (AID 602277;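 active = inhibition of the reporter signal at or above 50%; inactive = inhibition below 50%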); details: HEK293-TLR3 RL24 IRF3 luciferase reporter, at 10 µM, stronger effect = higher value

Compound | cell count [1] | inhibition [1] | inhibition of aggregation [2] | nuclei count [2] | inhibition [3] | nuclei count [3] | fluorescence slope [4] | NADPH fluorescence slope [5] | slope [6] | inhibition [7] | inhibition [8]
N#CC1=C(N)C(C#N)(C#N)[C@H](c2ccsc2)[C@H]2COCC=C12 | 337 | 5.5% (inactive) | 1.7% (inactive) | 98.1% | 8.2% (inactive) | 93.1% | -0.538 (inactive) | 2.1e-05 (inactive) | 0.00495 (inactive) | 16.8% (inactive) | 25.2% (inactive)
CN(C)CCN1C(=O)C(O)=C(C(=O)c2cc3ccccc3o2)C1c1ccc(N(C)C)cc1 (centres undefined) | 577 | 5.8% (inactive) | 11.6% (inactive) | 95.2% | 23.3% (inactive) | 109% | -0.549 (inactive) | -2.9e-05 (inactive) | 0.00711 (inactive) | 7.8% (inactive) | 27.2% (inactive)
CCS(=O)(=O)N1CCC(C(=O)NC2CCCCCCC2)CC1 | 649 | -9.4% (inactive) | -9.5% (inactive) | 104% | -113% (inactive) | 128% | -0.378 (inactive) | 1.4e-05 (inactive) | 0.00549 (inactive) | -13% (inactive) | -6.47% (inactive)
CCOC(=O)c1sc(NC(=O)C2CC=CCC2C(=O)O)nc1C (centres undefined) | 406 | 2.5% (inactive) | -2.8% (inactive) | 97.8% | 19.8% (inactive) | 105% | -0.527 (inactive) | 5.4e-05 (inactive) | 0.00721 (inactive) | 21.8% (inactive) | 32.8% (inactive)
O=C(c1ccco1)N1CCN(c2ccc(Cl)cc2)CC1 | 173 | -5.1% (inactive) | -6.3% (inactive) | 82.3% | 12.5% (inactive) | 93% | -0.467 (inactive) | 7.7e-05 (inactive) | 0.00616 (inactive) | -73.4% (inactive) | -172% (inactive)
O=c1ccc(S(=O)(=O)N2CCC(Cc3ccccc3)CC2)c[nH]1 | 451 | 0% (inactive) | -8.8% (inactive) | 103% | -15.8% (inactive) | 111% | -0.369 (inactive) | -5e-05 (inactive) | 0.00726 (inactive) | 11.4% (inactive) | 31.9% (inactive)
O=C(NCC(=O)N(c1cnc2ccccc2c1)C(C(=O)NC1CCCC1)c1ccncc1)c1ccco1 (centres undefined) | 501 | -7.1% (inactive) | -3.6% (inactive) | 102% | -6.5% (inactive) | 107% | -0.532 (inactive) | 5.2e-05 (inactive) | 0.00551 (inactive) | 15.1% (inactive) | 17.8% (inactive)
CCCCn1c(SCC(=O)Nc2cc(C)on2)nnc1-c1cccnc1 | 414 | -3.9% (inactive) | 1.7% (inactive) | 121% | -26.4% (inactive) | 123% | -0.00106 (inactive) | -3.1e-05 (inactive) | 0.00399 (inactive) | 11.3% (inactive) | 6.93% (inactive)
Cc1ccc(CNc2cc(-c3nn4c(C)nnc4s3)ccc2C)s1 | 679 | 8.6% (inactive) | -34.9% (inactive) | 2.1% | -76.3% (inactive) | 102% | -0.444 (inactive) | -1.1e-05 (inactive) | 0.00646 (inactive) | 5.73% (inactive) | 13.7% (inactive)
CSc1ccccc1NC(=O)c1cnc2n(c1=O)CCS2 | 695 | -9.6% (inactive) | -2.5% (inactive) | 111% | -2.6% (inactive) | 112% | -0.401 (inactive) | 1e-05 (inactive) | 0.00535 (inactive) | 5.22% (inactive) | -12.4% (inactive)
CCc1ccccc1OCCCCCNCCO | 459 | 3.9% (inactive) | 28.4% (inactive) | 87.2% | 53% (inactive) | 85.2% | -0.303 (inactive) | -1e-05 (inactive) | 0.00576 (inactive) | 10.8% (inactive) | 31.9% (inactive)
O=C(O)COc1ccc(S(=O)(=O)NCCc2ccccc2)cc1 | 596 | -0.8% (inactive) | 20.5% (inactive) | 81.4% | -54.3% (inactive) | 119% | -0.543 (inactive) | -6.9e-05 (inactive) | 0.00764 (inactive) | 13% (inactive) | 24.1% (inactive)
CCCCOc1cc(=O)[nH]c(=O)[nH]1 | 379 | 11.7% (inactive) | 14.6% (inactive) | 84.2% | 5.6% (inactive) | 89.2% | -0.383 (inactive) | -5.2e-06 (inactive) | 0.00308 (inactive) | 10.4% (inactive) | 8.55% (inactive)
CC(=O)c1cccc(S(=O)(=O)N2CCC(n3nnc4cc(F)ccc43)CC2)c1 | 598 | 2.7% (inactive) | 3.8% (inactive) | 90.5% | -14.7% (inactive) | 93.6% | -0.4 (inactive) | 2.2e-05 (inactive) | 0.00694 (inactive) | -0.237% (inactive) | 31.4% (inactive)
